Assay outcomes: PubChem, several laboratories
TLR9-MyD88 block = inhibitors of TLR9-MyD88 association in cells, primary screen, cell-based, CHO, BLA complementation, fluorescence; Toll-like receptor 9 (Homo sapiens) + Myeloid differentiation primary response protein …; CCF4 FRET ratio; inhibition, % at 4.98 µM; 340,000 tested, 0.21% active;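 active = inhibition above the mean over all tested compounds plus 3 SD, cut at about 21% in these data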
LANA-H2A inh = blockers of LANA interaction with H2A/H2B – biochemical, FP readout, HTS, primary screen; Protein LANA1 (Human herpesvirus 8 type P (isolate GK18)), Q9QR71; cell-free LANA-H2A/H2B peptide, fluorescence polarization; inhibition, % (concentration not given with the values); 320,000 tested, 0.6% active; AID 2629, 2010; in the data active = inhibition mostly above about 10%, no sharp cut-off; inactive = mostly below about 6.7%
HTR2A ag = mouse Htr2a agonists via beta-arrestin recruitment, primary screen, cell-based, luminescence. 5-hydroxytryptamine receptor 2A (Mus musculus), P35363. CHO-K1 mHTR2A beta-arrestin complementation; percent of 30 µM serotonin response. activation, % at 7.6 µM. 360,000 tested, 0.66% active. AID 624169, 2012;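 active = activation above a run cutoff, the mean activation of all tested compounds plus 3 SD, cut at about 14% in these data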
NOD2 RIPK2 PPI = NOD2-RIPK2 binding disruptors in cells, primary screen, fluorescence, CHO cells, BLA complementation | inhibition, % at 4.98 µM | CCF4 ratio | Receptor-interacting serine/threonine-protein kinase 2 (Homo sapiens), O43353 | AID 624267, 2012 | 360,000 tested, 0.38% active; in the data active = inhibition above about 21%
Rtt109 HAT inh = inhibitors of C. albicans Rtt109/Vps75 HAT, primary screen, biochemical, ThioGlo CoA-SH fluorescence, plate reader | purified Rtt109/Vps75, 4 h | inhibition, % at 34.9 µM | Histone acetyltransferase RTT109 (Candida albicans (strain SC5314 / ATCC MYA-2876)), … | AID 540336, 2011 | 330,000 tested, 0.16% active;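 active = inhibition of at least 50% in every replicate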
Target sequence (Q5AAJ8 whole entry, looked up): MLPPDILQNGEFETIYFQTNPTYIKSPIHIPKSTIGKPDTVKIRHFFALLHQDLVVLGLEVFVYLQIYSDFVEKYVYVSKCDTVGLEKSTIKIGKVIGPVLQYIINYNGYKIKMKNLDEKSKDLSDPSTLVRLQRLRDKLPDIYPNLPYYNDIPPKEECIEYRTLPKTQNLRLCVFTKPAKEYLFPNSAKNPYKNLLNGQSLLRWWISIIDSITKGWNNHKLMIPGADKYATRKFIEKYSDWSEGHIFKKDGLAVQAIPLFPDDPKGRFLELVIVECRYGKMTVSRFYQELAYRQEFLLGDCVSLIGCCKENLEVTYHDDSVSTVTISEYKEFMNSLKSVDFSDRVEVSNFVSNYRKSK
TLR4-MyD88 BLA = inhibitors of TLR4-MyD88 association in cells, primary screen, cell-based, HeLa CL3-4, BLA complementation, FRET ratio | Toll-like receptor 4 (Homo sapiens) + Myeloid differentiation primary response protein … | HeLa CL3-4 TLR4/MyD88 BLA complementation | inhibition, % at 8.4 µM | 200,000 tested, 0.18% active | AID 861, 2007; in the data active = inhibition above about 25%
MOR ag counter = OPRM1 agonists via beta-arrestin recruitment, confirmation, counter-screen for mouse HTR2A agonist project, cell-based, luminescence, single concentration. activation, % at 9.3 µM. U2OS OPRM1 beta-arrestin PathHunter; DMSO 0%, DAMGO 9.3 µM 100%. 2,300 tested, 5.3% active. shares compounds with HTR2A ag. AID 624380, 2012;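 active = mean activation above the mean of DMSO-only wells plus 3 SD, cut at about 0.5% in these data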
Target sequence (P35372 whole entry, looked up): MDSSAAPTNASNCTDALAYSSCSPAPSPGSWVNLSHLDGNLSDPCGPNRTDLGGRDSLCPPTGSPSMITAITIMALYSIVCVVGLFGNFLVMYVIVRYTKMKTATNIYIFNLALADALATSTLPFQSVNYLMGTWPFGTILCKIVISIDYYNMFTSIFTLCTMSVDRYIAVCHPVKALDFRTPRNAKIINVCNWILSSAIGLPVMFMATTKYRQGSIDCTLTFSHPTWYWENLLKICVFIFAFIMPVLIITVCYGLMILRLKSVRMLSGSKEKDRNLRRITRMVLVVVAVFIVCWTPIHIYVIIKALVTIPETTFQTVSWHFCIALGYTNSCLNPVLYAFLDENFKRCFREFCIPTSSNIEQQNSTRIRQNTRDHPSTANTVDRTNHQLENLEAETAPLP
HTR2A ag conf = mouse HTR2A agonists, beta-arrestin recruitment, confirmation, cell-based, luminescence, CHO-K1 PathHunter, triplicate; activation, % at 7.6 µM; 2,300 tested, 19% active; DMSO 0%, 30 µM serotonin 100%; shares compounds with HTR2A ag; AID 624381, 2012;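 active = mean activation across triplicates above the hit threshold derived in the original primary screen, cut at about 15% in these data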
Large screens that a line does not name were inactive (follow-up assays come after a bar, where shown). Only some compounds are listed: those with a hit (about 1.8% of all), similar ones and a draw of the others.

Cc1ccc(/C=C(\NC(=O)c2ccccc2)C(=O)NC(Cc2ccccc2)C(=O)O)cc1 (stereo unspecified)	none
Cc1ccsc1C(=O)N1CCCC(C)(C(=O)NS(=O)(=O)C2CC2)C1 (stereo unspecified)	none (no result: TLR9-MyD88 block, LANA-H2A inh, Rtt109 HAT inh, TLR4-MyD88 BLA)
CCN1CCN(Cc2c(O)ccc3c2O/C(=C\C=C\c2ccccc2)C3=O)CC1	none
O=C(Nc1cccc(C(=O)O)c1)/C(=C\c1ccccc1)NC(=O)c1ccccc1	HTR2A ag 18 | MOR ag counter inactive | HTR2A ag conf inactive
O=C(c1cc(-c2ccc(Cl)cc2)n[nH]1)N1CCN(C(=O)c2ccco2)CC1	none (no result: TLR4-MyD88 BLA)
COc1cc(N(C)C)ccc1[C@]1(O)C(=O)N(C)c2ccc(Br)cc21	none (no result: TLR9-MyD88 block, LANA-H2A inh, Rtt109 HAT inh, TLR4-MyD88 BLA)
O=C(Nc1cccc(S(=O)(=O)N2CCOCC2)c1)c1cc([N+](=O)[O-])ccc1N1CCOCC1	none (no result: TLR4-MyD88 BLA)
COc1ccc(N2CCN(c3ncnc4scc(-c5ccc(F)cc5)c34)CC2)cc1	none (no result: TLR4-MyD88 BLA)
CCOC(=O)C1CCN(C(=O)c2ccc(S(=O)(=O)Nc3ccccc3OC)cc2)CC1	none (no result: TLR4-MyD88 BLA)
CNC(=O)C[C@@H]1CC[C@@H]2[C@H](COC[C@H](O)CN2S(=O)(=O)c2ccccc2Cl)O1	none (no result: TLR9-MyD88 block, LANA-H2A inh, Rtt109 HAT inh, TLR4-MyD88 BLA)
O=C(O)c1ccc2c(c1Nc1ccccc1)C(=O)c1ccccc1C2=O	HTR2A ag 27 (no result: TLR4-MyD88 BLA) | MOR ag counter inactive | HTR2A ag conf inactive
COc1ccc(C2=NN(C(=O)CCC(=O)O)C(c3ccc([N+](=O)[O-])cc3)C2)cc1 (stereo unspecified)	HTR2A ag 19 (no result: TLR4-MyD88 BLA) | MOR ag counter inactive | HTR2A ag conf inactive
C=CCc1ccccc1OCCn1ccnc1	HTR2A ag 15 | MOR ag counter inactive | HTR2A ag conf inactive
CCOc1cc(CN2CCN(C(=O)c3ccco3)CC2)ccc1OC	HTR2A ag 18.0 | MOR ag counter inactive | HTR2A ag conf 71.0
O=C(NC1CCCC1)C(c1ccccc1)n1c(Cc2cc(F)cc(F)c2)nc2ccccc21 (stereo unspecified)	none (no result: TLR9-MyD88 block, LANA-H2A inh, Rtt109 HAT inh, TLR4-MyD88 BLA)
COc1ccc(CN2C(=O)C(CC(=O)NC3CCCCC3)CC(C(=O)N(C(C)C)C(C)C)=C2C)cc1 (stereo unspecified)	none (no result: LANA-H2A inh, Rtt109 HAT inh, TLR4-MyD88 BLA)
Cc1ccc(N(Cc2ccccc2)C(=O)c2ccc(S(=O)(=O)N3CCOCC3)cc2)cc1	none (no result: TLR4-MyD88 BLA)
C[C@H](O)[C@@H]1CN2CCc3c([nH]c4ccccc34)[C@@H]2C[C@@H]1N(C)C(=O)Nc1ccc(Br)cc1	HTR2A ag 16 (no result: TLR9-MyD88 block, LANA-H2A inh, Rtt109 HAT inh, TLR4-MyD88 BLA) | HTR2A ag conf 27
CCOC1=C2CN(S(=O)(=O)c3ccc(C)cc3)[C@H](c3ccccc3)C[C@@H]2N(S(=O)(=O)c2ccc(Br)cc2)[C@H](c2ccccc2)C1	none (no result: TLR9-MyD88 block, LANA-H2A inh, Rtt109 HAT inh, TLR4-MyD88 BLA)
O=C(CN1C(=O)c2cccnc2Oc2ccc(Cl)cc21)Nc1ccccc1F	HTR2A ag 18.5 (no result: TLR4-MyD88 BLA) | MOR ag counter inactive | HTR2A ag conf inactive
CC(=O)c1cccc(Nc2ccc(C#N)cc2)c1	none (no result: TLR9-MyD88 block, LANA-H2A inh, Rtt109 HAT inh, TLR4-MyD88 BLA)
CCCNC(=O)C1(C)CCCN(Cc2ccc(Oc3ccccc3)cc2)C1 (stereo unspecified)	none (no result: TLR9-MyD88 block, LANA-H2A inh, Rtt109 HAT inh, TLR4-MyD88 BLA)
CC(NC(=O)c1ccc2ccccc2n1)c1ccc(S(N)(=O)=O)cc1 (stereo unspecified)	HTR2A ag 16.6 (no result: TLR4-MyD88 BLA) | MOR ag counter inactive | HTR2A ag conf inactive
Cc1ccc(N(Cc2ccccc2)C(=O)c2ccc(C)c(S(=O)(=O)N3CCOCC3)c2)cc1	HTR2A ag 15 (no result: TLR4-MyD88 BLA) | MOR ag counter inactive | HTR2A ag conf inactive
O=C(c1cccnc1)N1CCN(S(=O)(=O)c2ccc(Cl)cc2)CC1	HTR2A ag 14.5 | MOR ag counter inactive | HTR2A ag conf inactive
CCC(C)[C@H]1CNC(=S)N1CCc1cccc2ccccc12 (stereo partly specified)	none (no result: TLR4-MyD88 BLA)
CCOC(=O)C(C(=O)OCC)C1N=C(N)N=C2Oc3ccccc3N21 (stereo unspecified)	HTR2A ag 15 | MOR ag counter inactive | HTR2A ag conf inactive
CC(C)NC(=O)C1(C)CSCC(=O)N1C1CC1 (stereo unspecified)	none (no result: TLR9-MyD88 block, LANA-H2A inh, Rtt109 HAT inh, TLR4-MyD88 BLA)
COCCCNC(=O)CN1C(=O)CSc2ncccc21	HTR2A ag 18 | MOR ag counter inactive | HTR2A ag conf inactive
CC(C)(C)c1ccc(NC(=O)COC(=O)C2=COCCO2)cc1	none
CS(=O)(=O)c1cc(N2CCOCC2)ccc1CNC[C@H]1O[C@@H](n2cnc3c(=O)[nH]c(N)nc32)[C@H](O)[C@@H]1O	none (no result: TLR9-MyD88 block, LANA-H2A inh, Rtt109 HAT inh, TLR4-MyD88 BLA)
O=C(CSC1=NC2(CCCCCC2)N=C1c1ccccc1)Nc1ccc2c(c1)OCCO2	none
COC(=O)c1cc2c(C)nn(C)c2s1	HTR2A ag 23.2 (no result: TLR4-MyD88 BLA) | MOR ag counter inactive | HTR2A ag conf inactive
COc1ccc(C(=O)NCC(=O)OCC(=O)c2cc(OC)c(OC)c(OC)c2)cc1OC	HTR2A ag 15 | MOR ag counter inactive | HTR2A ag conf inactive
COc1cc(CNCCc2ccccc2)cc(Cl)c1OCc1ccccc1	HTR2A ag 19.6 | MOR ag counter 1.2 | HTR2A ag conf inactive
COCCN1C(=O)COc2ccccc2C1C(=O)Nc1c(C)cccc1C (stereo unspecified)	none (no result: TLR9-MyD88 block, LANA-H2A inh, Rtt109 HAT inh, TLR4-MyD88 BLA)
O=C(/C=C/c1ccccc1Cl)N(c1ccccn1)C1CCCCC1	HTR2A ag 16 | MOR ag counter inactive | HTR2A ag conf 40
COc1ccc(-c2cnc3c(NC=O)cc(-c4ccc(S(C)(=O)=O)cc4)cn23)cc1OC	HTR2A ag 15 (no result: TLR9-MyD88 block, LANA-H2A inh, Rtt109 HAT inh, TLR4-MyD88 BLA) | MOR ag counter inactive | HTR2A ag conf inactive
C=C(C)c1cccc(C(C)(C)NC(=O)N2CCCCC2CC)c1 (stereo unspecified)	HTR2A ag 52.9 | MOR ag counter inactive | HTR2A ag conf 17.5
Nc1nnc(-c2ccccc2[N+](=O)[O-])o1	HTR2A ag 26 | MOR ag counter inactive | HTR2A ag conf inactive
COC(=O)C1=C(C)N(CCc2c[nH]c3ccc(OC)cc23)C(=O)C1	HTR2A ag 17 (no result: LANA-H2A inh) | MOR ag counter inactive | HTR2A ag conf inactive
O=S1(=O)N[C@@H](Cc2ccccc2)COc2cc(N3CC[C@H](O)C3)ccc21	none (no result: TLR9-MyD88 block, LANA-H2A inh, Rtt109 HAT inh, TLR4-MyD88 BLA)
CON(C)S(=O)(=O)NC(=O)C1=C(N2CCCC2)COC1=O	none (no result: TLR4-MyD88 BLA)
CCCCOc1ccc(C(=O)NCC(=O)NC2CCC(C)CC2)cc1 (stereo unspecified)	HTR2A ag 18.4 (no result: LANA-H2A inh, TLR4-MyD88 BLA) | MOR ag counter inactive | HTR2A ag conf inactive
